Experimental data from PubChem BioAssay (NCATS).
Inconclusive results are not listed. Unmarked numbers belong to inactive results. Activity calls are given as the source filed them. Calls come from the whole dose curve; as a rule, active = well fitted cell-killing curve with a large enough effect; inconclusive = small, poorly fitted or top-dose-only effect; inactive = flat fitted curve, though single readings scatter.

assay: qHTS of pediatric cancer cell lines to identify multiple opportunities for drug repurposing: Confirmatory screen for SK-N-SH cells (AID 1347129); settings: SK-N-SH neuroblastoma cell viability; series mostly up to 46.1 µM; activity change, negative = cytotoxic: at the top concentration;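 note: cells exposed to compound for 48 h before viability read; nearly all actives have a fitted effect of over 60% in size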;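 for activity change, negative = cytotoxic: plate controls were DMSO for no effect and bortezomib control for full effect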
In short: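 Viability after 48 h compound treatment at 37C, 500-1,000 cells/well, read as ATP luminescence with CellTiter-Glo. Primary screens used 11-point (MIPE, 0.78 nM-46 µM) or 8-point (NPC, 0.59 nM-46 µM) final concentrations; follow-up screens used 11-point dilutions.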
Potency is the fitted concentration of half-maximal effect.

Row | Structure (SMILES) | Potency | activity change, negative = cytotoxic [%]
1 | CC1(COc2ccc3c(c2)ncn3-c2ccc3cccc(N4CCC(N)CC4)c3n2)COC1 | 10.5 µM (active) | –
2 | C[C@@]1(C(=O)Nc2ccc(F)nc2)CCCN1c1nc(Nc2cc(C3CC3)[nH]n2)c2cccn2n1 | 1.66 µM (active) | –
3 | CC1CNc2c(cccc2S(=O)(=O)N[C@@H](CCCN=C(N)N)C(=O)N2CC[C@@H](C)C[C@@H]2C(=O)O)C1 (stereo partly drawn) | – | -0.197
4 | CC(C)CN(C[C@H](O)[C@H](Cc1ccccc1)NC(=O)O[C@H]1CCOC1)S(=O)(=O)c1ccc(N)cc1 | – | -12.4
5 | Cc1c(C(=O)Nc2ccc(N3C[C@@H](C)O[C@@H](C)C3)nc2)cccc1-c1ccc(OC(F)(F)F)cc1 | – | 1.39
6 | C=C1[C@H](n2cnc3c(=O)[nH]c(N)nc32)C[C@H](O)[C@H]1CO | – | -1.12
7 | C[C@@H]1[C@H](O)[C@@H](C)C=CC=CC=CC=CC=CC=CC=C[C@H](O[C@@H]2O[C@H](C)[C@H](O)[C@H](N)[C@@H]2O)C[C@@H]2O[C@](O)(C[C@@H](O)C[C@@H](O)[C@H](O)CC[C@@H](O)C[C@@H](O)CC(=O)O[C@H]1C)C[C@H](O)[C@@H]2C(=O)O | – | 3.52
8 | Cc1cnc(-c2cc(N3CCN(C(=O)CCS(C)(=O)=O)CC3)ncc2Cl)c(C)c1 | – | -15.3
9 | CN1CCN(c2ncc(-c3cc(Cl)cc(Cl)c3Cl)c(N)n2)CC1 | 20.9 µM (active) | –
10 | CCC(=O)OCC(=O)[C@@]1(OC(=O)CC)[C@@H](C)C[C@@H]2[C@H]3CCC4=CC(=O)C=C[C@]4(C)[C@@]3(F)[C@@H](O)C[C@@]21C | 20.9 µM (active) | –
11 | C[C@@H]1C[C@H]2[C@@H]3CCC4=CC(=O)C=C[C@]4(C)[C@@]3(F)[C@@H](O)C[C@]2(C)[C@@]1(O)C(=O)CO | – | 6.3
12 | COc1ccc(-c2ccc3ncc4c(c3c2)n(-c2ccc(N3CCNCC3)c(C(F)(F)F)c2)c(=O)n4C)cn1 | 0.132 µM (active) | –
13 | N#CC(=C1Nc2ccccc2S1)c1ccnc(OCc2ccc(CN3CCOCC3)cc2)n1 | – | -18.4
